# In PubChem BioAssay AID485364 (National Center for Advancing Translational Sciences (NCATS), 2010):
# In all, about 360,000 compounds went through this assay and about 11,000 (3.1%) were called active. Roughly 4% stayed inconclusive and do not appear here. Only a selection was taken, and actives are over-represented in it overall. A number with no mark means an inactive call. The call rests on the fitted dose curve; in most records, active means well fitted inhibition curve with a large enough effect; inconclusive means small, poorly fitted or top-dose-only effect; inactive means no such curve, though single readings can be large or run the other way.
# Target: Schistosoma mansoni thioredoxin glutathione reductase (TGR) (UniProt Q962Y6)
# Test: qHTS Assay for the Inhibitors of Schistosoma Mansoni Peroxiredoxins; further: nearly all actives have a fitted effect of over 60% in size
# Conditions: purified TGR, DTNB reduction, TNB absorbance 405 nm; series mostly up to 114 µM; activity change, negative = inhibition: at the top concentration
# Method in brief: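 Kinetic colorimetric format: TGR-catalysed, NADPH-driven DTNB reduction monitored via TNB absorbance. Enzyme dispensed at 20 nM; compound exposure 15 min at room temperature before reaction start.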
# On the % scale 0 is the no-effect control and ±100 the full control effect; potency means the concentration at half of the fitted maximal effect.
Structure (SMILES),Potency,"activity change, negative = inhibition [%]"
CCOc1ccc(NC(=O)CCc2c(C)nn(-c3ccc(N4CCCC4)nn3)c2C)cc1,,2.21
CCOC(=O)c1cc2c(=O)n3ccccc3nc2n(CC2CCCO2)c1=NC(=O)c1ccccc1F (centres undefined),,-6.92
CCOc1ccc(CCNC(=O)Cn2nc(CC)n3c(cc4sc(CC)cc43)c2=O)cc1OCC,,0.777
CCc1ccc(Nc2nn3c(=O)c4cc5c(cc4nc3s2)OCO5)cc1,,-4.94
Cc1ccc2c(c1)N(C(=O)Nc1ccc(Br)cc1F)CCO2,,12.1
O=C(O)CCS(=O)(=O)c1ccc(-c2ccccc2)cc1,,-10.8
O=C(Cn1ncc2c3ccccc3n(Cc3ccccc3)c2c1=O)NC1CCCCCC1,,-5.12
CN1C(=O)/C(=N/OC(=O)c2ccccc2Br)c2ccccc21,12.6 µM (active),
Cc1ccc(S(=O)(=O)N2CCCC2C(=O)NCc2ccco2)cc1 (centres undefined),50.1 µM (active),
COc1ccc(S(=O)(=O)NCCSc2nnnn2-c2ccccc2)cc1,,1.78
COC(=O)[C@@]12CCCN1[C@H](c1ccc(-c3ccc(F)cc3)c(OC)c1)[C@H]1C(=O)N(C)C(=O)[C@H]12,,-15
COc1ccc(OC)c(NC(=S)N2CCc3ccccc3C2)c1,,9.21
COc1ccc2c(c1OC)C(=O)OC2Nc1nc(-c2ccccc2)cs1 (centres undefined),3.16 µM (active),
Cc1cc(C)c2oc(C(=O)Nc3c(C(=O)Nc4ccccc4)oc4ccccc34)cc(=O)c2c1,,-0.605
Cc1c(NS(=O)(=O)c2ccc(Cl)cc2)c(=O)n(-c2ccccc2)n1C,,1.4
CCOCCCNC(=S)Nc1ccc2nc(N3CCN(CC)CC3)cc(C)c2c1,50.1 µM (active),
COc1ccc(CCNC(=O)c2ccc3c(c2)sc2nc(-c4ccc(C)cc4)cn23)cc1OC,,-1.96
O=C(NCC1CCCO1)/C(=C\c1ccco1)NC(=O)c1ccccc1 (centres undefined),,-35.4
COc1ccc(C)cc1NC(=O)CN1c2cccc3cccc(c23)S1(=O)=O,,-12.4
CCc1ccc(S(=O)(=O)Nc2cc3c(cc2N2CCCCC2)n(C)c(=O)c(=O)n3C)cc1,50.1 µM (active),
CCOC(=O)c1ccc(-c2ccc(/C=C(\C#N)C(=O)Nc3ccc(OCC)cc3)o2)cc1,,8.1
NC(=O)CSc1c[nH]c2ccccc12,,-1.35
COc1cccc(CNC(=O)C2CCN(S(=O)(=O)c3ccc4c(ccn4C)c3)CC2)c1,,-1.19
Cc1ccccc1-n1c(C)cc(/C=C2\NC(=O)NC2=O)c1C,,-28.2
CC(C)Cn1c(C2CC(=O)N(c3ccccc3Cl)C2)nc2ccccc21 (centres undefined),,-1.77

Structure (SMILES),Potency,"activity change, negative = inhibition [%]"
CCOC(=O)c1cccc(NS(=O)(=O)c2cc(-c3cnc(C)o3)ccc2OC)c1,,-1.22
Cc1ccc(NS(=O)(=O)c2ccc3c(c2)n(C)c(=O)c(=O)n3C)c(C)c1,,4.57
Cc1cc(C)cc(NC(=O)Cc2csc(C)n2)c1,,8.94
Cc1ccc(-n2nc(-c3ccco3)cc2C(=O)NCc2cccnc2)cc1,3.55 µM (active),
COc1cccc(N(CC(=O)NCCSc2ccccn2)S(C)(=O)=O)c1,,0.808
COc1ccccc1OCC(=O)O/N=C(\N)c1ccccn1,,11.4
CC(C)(C)Nc1c(-c2cccs2)nc2ccccn12,50.1 µM (active),
Cc1ccc(S(=O)(=O)NCCSc2ccccc2)cc1[N+](=O)[O-],,4.17
O=C(Cc1ccc(-c2ccccc2)cc1)NC(c1ccccc1)c1ccccc1,,3.82
CC(C)(C)c1ccc(S(=O)(=O)N2CCN(C(=O)c3cc(-c4ccc(Br)cc4)n[nH]3)CC2)cc1,,2.88
COc1ccc(CCNC(=O)Cn2c(=O)cc(C(F)(F)F)c3c(C)nn(C)c32)c(OC)c1,,3.9
Cc1ccc(C(=O)CC2(O)C(=O)N(CCc3ccccc3)c3ccc(Br)cc32)cc1 (centres undefined),,0.876
CC(=O)c1cccc(NC(=O)c2nc(-c3ccccc3)n(-c3cccc(C)c3)n2)c1,,-6.73
Cc1ccc(C)c(N2CCN(C(=O)CCc3c(C)nc4c(c3C)c(=O)n(C)c(=O)n4C)CC2)c1,,0.107
COc1ccccc1CNC(=O)C(=O)NCC(c1cccs1)S(=O)(=O)c1cccs1 (centres undefined),25.1 µM (active),
Cc1cc(C)c2c(NC(=O)C3CC3)nn(C)c2n1,,13.4
COc1ccc(-c2cc(C(F)(F)F)nc(SCC(=O)N(C)Cc3ccccc3)n2)cc1OC,,-0.774
COc1ccc(/C(C)=N/NC(=O)c2ccc3nc[nH]c3c2)cc1,,-6.56
C=CCC1(CC=C)CCCN1C(=O)CC1C(=O)NCCN1Cc1ccccc1OC (centres undefined),,5.08
CCOc1ccc(N(CC)S(=O)(=O)N2CCCC(C(=O)Nc3ccc(C(C)=O)cc3)C2)cc1 (centres undefined),,8.08
COc1ccccc1CNS(=O)(=O)c1ccc(C)cc1,,0.213
COCCCNC(=O)C1CC(=O)N(CCc2ccc(F)cc2)C1 (centres undefined),,-14.2
O=C(O)c1ccc2c(c1)N(Cc1ccc(F)cc1)C(=O)c1ccccc1S2=O (centres undefined),,6
CC(C)N(Cc1nnc(-c2ccccc2Br)o1)C(=O)c1cc(Cl)nc2ccccc12,,-0.676
CSc1ncc(Cl)c(C(=O)Nc2ccc(S(=O)(=O)N3CCCC(C)C3)cc2)n1 (centres undefined),inactive,

Structure (SMILES),Potency,"activity change, negative = inhibition [%]"
Cc1ccc(Cl)cc1NC(=O)Cc1ccc(-n2c(C)nc3cccnc32)cc1,,-13.5
O=C(Cc1ccccc1)Nc1cccc(C(=O)N/N=C/c2ccco2)c1,,2.24
COc1ccccc1N1CCN(CCCNC(=O)c2cnn(-c3ccccc3Cl)c2C2CCN(C(=O)OC(C)(C)C)CC2)CC1,,-10.9
O=Cc1c(Nc2ccccc2Cl)nc2ccccn2c1=O,10 µM (active),
Cc1ccc(-c2nnc(Nc3ccc(OCC(N)=O)cc3)c3ccccc23)cc1S(=O)(=O)NCC1CCCO1 (centres undefined),,-2.06
Cc1nc2ccc(S(=O)(=O)N(CC(=O)Nc3ccc(F)cc3)Cc3ccccc3)cc2s1,,7.38
O=C(/C=C/c1ccc([N+](=O)[O-])o1)NNC(=O)c1ccc(F)cc1,11.2 µM (active),
COC(=O)c1ccc(NC(=O)CSc2n[nH]c(-c3ccccc3)n2)cc1,,6.33
CO/N=C(\C(=O)N[C@@H]1C(=O)N2C(C(=O)O)=C(COC(C)=O)CS[C@H]12)c1csc(N)n1 (stereo in doubt),,-2.3
COc1ccc(CN(C)C(=O)c2cc(-c3ccc(C)cc3C)nc3ccccc23)c(OC)c1OC,,-1.05
CCC(=O)N1N=C(c2ccc(OC)cc2)CC1c1cn(-c2ccccc2)nc1-c1cccs1 (centres undefined),,0.702
CCc1cccc(C)c1Nc1c(-c2ccc(N(C)C)cc2)nc2ncccn12,,0.589
Cc1cc(C)c(/C=C/c2onc(C)c2S(=O)(=O)N2CCC(C(=O)Nc3ccc(Cl)cc3C)CC2)c(C)c1,,1.13
COc1cc(OC)c(NC(=O)N2CC3CCCN3c3ccccc32)cc1Cl (centres undefined),,-28.7
COc1ccc(S(=O)(=O)Nc2ccc3oc(C)c(C(C)=O)c3c2)cc1,,-27.8
O=C(CNS(=O)(=O)c1cccs1)N1CCN(c2ccccc2Cl)CC1,,-8.44
Cc1c(C(=O)NCc2ccccc2Br)oc2ccc3c(c12)C(=O)CC(C)(C)O3,,1.93
CCOC(=O)c1ccc(NC(=O)C2CC(=O)N(c3ccc(C(C)C)cc3)C2)cc1 (centres undefined),,44.8
COc1ccc2[nH]c3c(c2c1)CCN(C(=O)CCC1CCCC1)C3c1ccc(F)cc1 (centres undefined),,-6.55
O=C(CSc1nnc(-c2ccco2)o1)NCC(=O)c1ccccc1,44.7 µM (active),
CN(C)CC1Oc2ccccc2OC1(O)c1ccccc1 (centres undefined),0.355 µM (active),
COc1cc(CNCCSc2nnnn2C)ccc1OCc1ccc(Cl)cc1Cl,,0.744
Cc1ccc2nc(CN3CCN(S(=O)(=O)c4ccc(C)c(C)c4)CC3)oc2c1,,-4.25
C#CC(C)(CC)NC(=O)Cn1nnc(-c2ccc(OCc3c(F)cccc3Cl)cc2)n1 (centres undefined),,-0.75
C=Cc1ccc(Cn2c(C(=O)OC)cc3sc(C)cc32)cc1,,5.62

Structure (SMILES),Potency,"activity change, negative = inhibition [%]"
CCC(=O)N1CCc2cc(Br)cc(S(=O)(=O)CCC(=O)N3CCN(c4ccc(F)cc4)CC3)c21,,-25.6
CC(=O)c1ccc(N2CCN(c3nc4c(S(=O)(=O)c5ccccc5)nnn4c4ccc(Cl)cc34)CC2)cc1,,1.2
Cc1nn2c(c1-c1ccccc1)N=C(c1ccco1)CC2c1ccccc1 (centres undefined),10 µM (active),
Cc1ccc(CN2CCNC(=O)C2CC(=O)NCc2csc(C(C)C)n2)cc1 (centres undefined),,-32.4
O=C(COC(=O)c1cccs1)NCc1cccs1,,0.591
O=C(O)c1cc(Cl)c(Cl)cc1C(=O)Nc1cccc2ncccc12,,2.58
Cc1ccc2nc3c(cc(C(=O)NC4CCCCC4)c(=N)n3C(C)C)c(=O)n2c1,,-3.44
CC1=C(C/C=C(\C)CCCC(C)CCCC(C)CCCC(C)C)C(=O)c2ccccc2C1=O (centres undefined),28.2 µM (active),
Cc1cccc2sc(N(CCCN(C)C)C(=O)CCS(=O)(=O)c3ccccc3)nc12,10 µM (active),
Cc1cc(NC(=O)COn2nnc3ccccc32)no1,,0.17
COc1ccc(-c2cn3c(C)c(C(=O)Nc4cc(C)cc(C)c4)sc3n2)cc1,,-0.43
COc1ccc(C2(Nc3cccc(F)c3)C(=O)c3ccccc3C2=O)cc1,,9.65
O=C1NC(=O)N(c2ccc(F)cc2)C(=O)/C1=C/c1ccc2c(c1)CCCN2Cc1ccccc1,17.8 µM (active),
O=C(NCCCN1CCOCC1)c1ccc2c(c1)N(Cc1cccc(F)c1)C(=O)c1ccccc1S2,22.4 µM (active),
CCC(=O)N1CCc2cc(Br)cc(S(=O)(=O)NCc3ccc(Cl)cc3)c21,,1.1
Cc1cnc(CN(C)C(=O)CC2C(=O)NCCN2Cc2cccc(F)c2F)[nH]1 (centres undefined),,-24.1
COc1ccc2cc(CCl)c(Cl)nc2c1,31.6 µM (active),
CCOC(=O)c1ccc(NC(=O)Cn2c(=O)n(-c3ccc(C)cc3)c(=O)c3c2cnn3C)cc1,,1.17
CCN1CC=C2C(C#N)=C(N)C(C#N)(C#N)[C@H](c3ccoc3)[C@H]2C1,,0.939
CC(C)OCCCNC(=O)CNC(=O)c1cccs1,,1
Cc1ccc(C2Nc3cccc4cccc(c34)N2)cc1,17.8 µM (active),
O=C(c1cc(-c2ccc(Cl)s2)nc2ccccc12)N1CCOCC1,,-7.38
CCOC(=O)c1ccc(NC(=O)CS(=O)(=O)c2cn(CC)c3ccccc23)cc1,,1.35
COc1ccc(Cc2nc3ccc(C(=O)NCc4ccc(OC)cc4OC)cc3o2)cc1,,-3.16
